# Assay results from PubChem BioAssay (NCATS).
# Results filed as inconclusive are left out. Entries that show only a call come without a potency. Calls of active or inactive are those of the source. Calls follow the shape of the dose curve; as a rule, active = well fitted cell-killing curve with a large enough effect; inconclusive = small, poorly fitted or top-dose-only effect; inactive = flat fitted curve, though single readings scatter.
# Experiment: Quantitative highthroughput screen to assess conditional lethalithy of P12 Ichikawa cells grown in RPMI1640 with untreated serum (RPMI+s) (AID 1963881); also: nearly all actives have a fitted effect of over 35% in size
# Settings: ATP luminescence, 48 h; Potency: viability; series mostly up to 45.8 µM
# Description: Assay Provider: Jason Cantor Ph.D.
# Department of Biochemistry
# University of Wisconsin-Madison, Madison, WI, USA
# Chemical screening studies have identified drug sensitivities across hundreds of cancer cell lines but most putative therapeutics fail to translate. Discovery and development of drug candidates in models that more accurately reflect nutrient levels in human blood is a major challenge. Here we performed high-throughput screens in conventional versus Human Plasma-Like Medium (HPLM) to identify compounds that were "missed" when screening using the artificial culture condition. Sets of conditional anticancer compounds spanned phases of clinical development and included non-oncology drugs were assessed. […] We also traced conditional phenotypes for several chemotherapeutics to availability of HPLM-specific metabolites and confirmed others for compounds whose reported targets are encoded by nonessential genes. Our findings establish generalizable strategies for exploiting conditional lethality in HPLM to reveal therapeutic candidates and mechanisms of action in cancer cells.
# Described herein are the results of each viability screens against three cell lines: NOMO1 (an acute myeloid leukemia cell line); P12-Ichikawa (a T-cell acute lymphoblastic leukemia); and SEM (a B-cell ALL). Each assay was screened using 3 different cell culture media: homemade human plasma-Like medium with 10% dialyzed fetal bovine serum (HPLM+ds); RPMI1640 with 10% untreated FBS and 5mM glucose (RPMI+s); and RPMI1640 with 10% dialyzed fetal bovine serum and 5 mM glucose (RPMI+ds).
# PROTOCOL TABLE (as described by Inglese J, Shamu CE and Guy RK. 2007)
# SEQUENCE No. (e.g., 1, 2, 3, etc.); […] (e.g., Cells, Incubation, Reagent, etc.); VALUE and DESCRIPTION.
# 1; Cells; 5 uL; white, solid bottom 1536-well Greiner assay plate.
# 2; Compounds; 23 nL; Kalypsis pin tool (Wako USA) equipped with a 1536-well pin head to transfer to the assay plates.
# 3; Incubation; 48 hours; 37C incubation.
# 4; Reagent; 3 uL; CellTiter Glo (Promega).
# 5; Incubation; 5 min, room temperature
# 6; Detection; Luminescence, Viewlux PerkinElmer.
# NOTES (numbers refer to Sequence numbers above)
# 1. Briefly, 5 ul of cell reagent was dispensed using a Multidrop Combi Dispenser. The NOMO1 and SEM cells were plated at 500 cells/well and the P12-Ichikawa line at 1000 cells/well.
# 2. After seeding the cells, 23 nL of MIPE 4.1 library compounds (in DMSO) were added to each plate using a Kalypsys 1536 Pintool dispenser. Bortezomib at final concentration of […] and DMSO were added to each plate as positive and negative controls respectively. For each screen, MIPE 4.1 compounds were added over an eleven-point concentration range […] in 3-fold dilutions.
# 3. Each plate was covered with a stainless steel gasketed lid to prevent evaporation and incubated for 48 hour at 37C, 95% relative humidity, and 5% CO2.
# 4-5. Three microliter CellTilter-GloTM luminescent substrate mix (Promega) reagent was added to the assay plate and incubated at room temperature for 5 min.
# 6. The luminescence signal was measured using a ViewLux (PerkinElmer) multiplate reader with a 2 second exposure time per plate. Data for each compound were normalized as percent viability such that measurements for DMSO and the empty well controls in each plate were defined as 100% and 0%, respectively.
# Potency is read from the fitted curve at half-maximal effect.
row,SMILES,Potency
1,C[C@](O)(COc1ccc(C#N)cc1)C(=O)Nc1ccc(C#N)c(C(F)(F)F)c1,inactive
2,Cc1ncc(OC[C@@]2(c3cccc(F)c3)C[C@H]2C(=O)Nc2ccc(F)cn2)c(C)n1,inactive
3,c1cc2c(cc1[C@H]1OC[C@H]3[C@H]1CO[C@H]3c1ccc3c(c1)OCO3)OCO2,inactive
4,CN(C)CCc1ccc(O)cc1,inactive
5,CC(=O)Nc1ccc(OC[C@](C)(O)C(=O)Nc2ccc([N+](=O)[O-])c(C(F)(F)F)c2)cc1,inactive
6,COc1ccc(C(=O)c2c(C)n(CCN3CCOCC3)c3ccccc23)cc1,inactive
7,c1ccc(CCCN2CCN(CCOC(c3ccccc3)c3ccccc3)CC2)cc1,18.7 µM (active)
8,C[C@]12Cc3cn[nH]c3C[C@@H]1CC[C@@H]1[C@H]2CC[C@@]2(C)[C@H]1CC[C@]2(C)O,inactive
9,NC1=NC(=O)N2CC12 (stereo not given),5.26 µM (active)
10,O=C1CC[C@@]2(O)[C@H]3Cc4ccc(O)c5c4[C@@]2(CCN3CC2CC2)[C@H]1O5,inactive
11,CC(N[C@H]1C[C@H]1c1ccccc1)c1ccc2c(c1)OCCO2 (stereo not given in full),inactive
12,O=C1CCC[C@@H]2[C@H]3CCCN4CCC[C@@H](CN12)[C@@H]34,inactive
13,O=P1(N(CCCl)CCCl)NCCCO1 (stereo not given),14.8 µM (active)
14,CC(NC(C)(C)C)C(=O)c1cccc(Cl)c1 (stereo not given),inactive
15,COC1=C[C@@H]2[C@@H]3Cc4ccc(OC)c(O)c4[C@]2(CCN3C)CC1=O,inactive
16,C[C@]12CCC(=O)C(O)=C1CC[C@@H]1[C@H]3CCC(=O)[C@@]3(C)CC[C@@H]12,inactive
17,O=C(N[C@H]1CN2CCC1CC2)c1ccc(Cl)cc1,inactive
18,C[C@H]([C@H](O)CCC(C)(C)O)[C@H]1CC[C@@]2(O)C3=CC(=O)[C@@H]4C[C@@H](O)[C@@H](O)C[C@]4(C)[C@@H]3CC[C@]12C,inactive
19,C[C@]12CC[C@H]3[C@@H](CCC4=CC(=O)CC[C@@]43C)[C@H]1CC[C@H]2OC(=O)CCC1CCCC1,inactive
20,NCC1(CC(=O)O)CCCCC1,inactive

row,SMILES,Potency
1,CC(C)(C)[C@]1(O)C[C@@H]2OC(=O)C[C@@]23C(=O)O[C@@H]2OC(=O)[C@H](O)C213 (stereo not given in full),inactive
2,C[C@]12COC(=O)C[C@@H]1CC[C@@H]1[C@H]2CC[C@@]2(C)[C@H]1CC[C@]2(C)O,inactive
3,COc1cc(C(=O)N2CC[C@@H](O)[C@@H](N)C2)cc2nc(-c3cc4ccccc4n3CC3CC3)n(C)c12,1.05 µM (active)
4,CC[C@@H](C(N)=O)N1CCCC1=O,inactive
5,C#CCN(C)[C@H](C)Cc1ccccc1,inactive
6,CC(C)(C)c1cc(C=C(C#N)C#N)cc(Br)c1O,inactive
7,Cc1ccccc1-n1c(Cn2ncc3c(N)ncnc32)nc2cccc(C)c2c1=O,2.64 µM (active)
8,CC1=C(O)C(=O)C=C2C1=CC=C1[C@@]2(C)CC[C@@]2(C)[C@@H]3C[C@](C)(C(=O)O)CC[C@]3(C)CC[C@]12C,2.96 µM (active)
9,COC1(CS(=O)c2ccccc2)CCN(CCc2c[nH]c3ccc(F)cc23)CC1 (stereo not given),inactive
10,COCC1(CO)C(=O)C2CCN1CC2 (stereo not given),16.6 µM (active)
11,CC[C@@]1(O)C(=O)OCc2c1cc1n(c2=O)Cc2cc3ccccc3nc2-1,0.0235 µM (active)
12,CN1C(=O)COc2c(C(=O)NC3CN4CCC3CC4)cc(Cl)cc21 (stereo not given),inactive
13,CCOP(=O)(OCC)C(C)NC(=O)N(CCCl)N=O (stereo not given),inactive
14,C=C(C)[C@H]1Cc2c(ccc3c2O[C@@H]2COc4cc(OC)c(OC)cc4[C@@H]2C3=O)O1,2.09 µM (active)
15,Cc1sc2c(c1C)C(c1ccc(Cl)cc1)=N[C@@H](CC(=O)OC(C)(C)C)c1nnc(C)n1-2,1.87 µM (active)
16,CC(=O)O[C@@]12CO[C@H]1C[C@H](O)[C@@]1(C)C(=O)[C@H](O)C3=C(C)[C@@H](O)C[C@@](O)([C@@H](OC(=O)c4ccccc4)[C@@H]21)C3(C)C,9.35 µM (active)
17,O=c1[nH]c2ccccc2n1CCCN1CCC(n2c(=O)[nH]c3cc(Cl)ccc32)CC1,inactive
18,COc1ccc2c(c1OC)CN1CCc3cc4c(cc3C1C2)OCO4 (stereo not given),1.87 µM (active)
19,Oc1ccc2c3c1O[C@H]1c4[nH]c5c(c4C[C@@]4(O)[C@@H](C2)N(CC2CC2)CC[C@]314)C[C@@]1(O)[C@H]2Cc3ccc(O)c4c3[C@@]1(CCN2CC1CC1)[C@H]5O4,inactive
20,Cn1cc(C2=C(c3cn(C4CCN(Cc5ccccn5)CC4)c4ccccc34)C(=O)NC2=O)c2ccccc21,inactive
